# An excerpt weighted towards active compounds, which were near 5.4% of everything screened.
# Sm TGR block – S. mansoni TGR enzyme inhibition. purified TGR, DTNB reduction, TNB absorbance 405 nm. Q962Y6. 360,000 compounds, 3% hits. Potency, µM (series often up to 114 µM), without a hit: at the highest dose activity change, negative = inhibition, hits mostly inhibitors; active means well fitted inhibition curve with a large enough effect; inconclusive means small, poorly fitted or top-dose-only effect; inactive means no such curve, though single readings can be large or run the other way; further: nearly all actives have a fitted effect of over 60% in size
#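 Kinetic colorimetric format: TGR-catalysed, NADPH-driven DTNB reduction monitored via TNB absorbance. Enzyme dispensed at 20 nM; compound exposure 15 min at room temperature before reaction start.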
# VACV Venus inh – inhibitors of vaccinia virus (Venus reporter) | Vaccinia virus Venus reporter expression, fluorescence | Potency, µM (doses to about 36.5 µM), for inactives: at the highest dose activity change, negative = inhibition, usual class: inhibitors | 330,000 compounds, 0.46% hits | AID 720580; calls by dose curve; tested in A549 cells; further: nearly all actives have a fitted effect of over 30% in size
# FMDV antiviral – foot and mouth disease virus antiviral activity | FMDV antiviral cell-based qHTS | 410,000 compounds, 1.2% hits | Potency, µM (titrated, usually from 57.9 µM), for inactives: at the highest dose activity change, negative = inhibition, usual class: inhibitors; calls by dose curve; tested in HEK293T cells; further: read-out not given here; nearly all actives have a fitted effect of over 45% in size
# MARV entry inh – blocks Marburg virus binding to or entry into cells. Marburg virus pseudotyped entry inhibition, cell reporter. Potency, µM (highest dose often 37.8 µM), without a hit: at the top dose activity change, negative = inhibition, usual class: inhibitors. 300,000 compounds, 1.8% hits. AID 540276; calls by dose curve; tested in HEK293 cells
# Lassa entry inh – inhibitors of Lassa virus binding or cell entry | Lassa virus pseudotype entry inhibition, cell reporter | 300,000 compounds, 1.2% hits | Potency, µM (doses to about 37.9 µM), without a hit: at the highest dose activity change, negative = inhibition, usual class: inhibitors | AID 540256; calls by dose curve; tested in HEK293 cells; further: nearly all actives have a fitted effect of over 50% in size
# Vaccinia mCherry – inhibitors of vaccinia virus infection (mCherry reporter signal); Vaccinia virus mCherry reporter infection, fluorescence; Potency, µM (series often up to 36.5 µM), for the others: at the top dose activity change, negative = inhibition, actives largely listed as inhibitors; 310,000 compounds, 0.63% hits; calls by dose curve; tested in A549 cells; further: nearly all actives have a fitted effect of over 35% in size
# An asterisk follows results filed as active; i = inactive; ? = inconclusive; . = not tested or not shown; ! = not confirmed by another sample; [ ] = another dose, or the depositor's remark. On the % scale 0 is the no-effect control and ±100 the full control effect; potency means the concentration at half of the fitted maximal effect.
SMILES,Sm TGR block,VACV Venus inh,FMDV antiviral,MARV entry inh,Lassa entry inh,Vaccinia mCherry
Cc1nn(C)c(C)c1CS(=O)(=O)c1ccccc1,22µM*,-5%,-9%,?,1%,-19%
CCCCCCCCCCCCCCCC[N+](C)(C)CCN(Cc1ccc(OC)cc1)c1ncccn1,-22%,13µM*,28µM*,.,.,?
Cn1c(/C(C#N)=C/c2ccc(O)cc2)nc2ccccc21,8%,.,16%,.,.,.
FC(F)(F)c1cc(-c2ccco2)nc(NCc2ccccc2)n1,18µM*,.,-26%,-13%,0%,.
CCOc1ccc(NC(=S)NC(=O)c2cnn(CC)c2)c([N+](=O)[O-])c1,-14%,-10%,-15%,-12%[46.1 µM],-23%[46.1 µM],i
CCOC(=O)c1ccc(N2CSC3=C(C#N)C(c4ccc(OC)cc4OC)CC(=O)N3C2)cc1 (stereo not drawn),?,-3%,-22%,4%,.,25%
Cc1cc(C)c(C)c(S(=O)(=O)N2CCC(C(=O)N3CCN(c4ccc(F)cc4)CC3)CC2)c1C,.,-23%,-27%,?,-5%,-26%
COc1ccc(F)c(CN2CCOc3ccc(CN4CCC(O)(c5cccnc5)CC4)cc3C2)c1,.,-8%,-14%,.,.,-20%
CCCCOc1ccc(C(=O)NCc2nnnn2-c2ccc(C)c(C)c2)cc1,4%,-12%,-1%,.,-25%[46.1 µM],-9%
CCOC(=O)/C=C1/N(C)c2ccccc2C1(C)C,0%,-14%,-9%,6%[46.1 µM],13%[46.1 µM],i
COc1cccc(N2C(=O)[C@H]3C(C(=O)c4cnccn4)=NN[C@H]3C2=O)c1,45µM*,-7%,-23%,-5%[46.1 µM],10%[46.1 µM],-2%
COc1ccc2[nH]c(=O)c(CNc3ccccc3C)cc2c1,?,-7%,22%,?,?,i
CCCCNc1c(-c2ccc(SC(C)CC)cc2)nc2cnccn12 (stereo not drawn),.,22µM*,?,.,.,32µM*
COc1ccc(/C=C/C(=O)N2CCC(c3nc4ccccc4o3)CC2)cc1OC,-6%,-11%,-19%,22%[46.1 µM],-15%[46.1 µM],-2%
CCCCNc1c(-c2ccc(-c3ccc(OC)cc3)c(OC)c2)nc2ccccn12,.,?,?,.,.,32µM*
Cc1cccc(-n2c(=O)c3c(c4cc(C)ccc4n3C)n(CC(=O)NCCC3=CCCCC3)c2=O)c1,3%,?,-18%,.,21%[46.1 µM],-19%
Cc1cccc(C(=O)N2CCC(=O)N(C(COCc3ccc(Cl)cc3)Cc3ccccc3)CC2)c1 (stereo not drawn),-2%,-28%,?,-4%,10µM*,-25%
CC(C)c1ccc(C(=O)Nc2cccnc2)cc1,5%,-22%,-12%,4µM*,?,-12%
O=C(O)c1cccc(-c2nnn(Cc3ccccc3Cl)n2)c1,0%,3%,-25%,6.3µM*,8.2µM*,-7%
O=[N+]([O-])c1ccc2c(c1)nc1n2CCSC1,29%,-4%,-5%,22%,-1%,-1%
COc1ccc(NC(=S)NC(NC(=O)CF)C(Cl)(Cl)Cl)c([N+](=O)[O-])c1 (stereo not drawn),40µM*,3%,8%,-3%,-9%,-15%
CCN(CC)CCOC(=O)c1cc(Cl)c(N)cc1OC,-6%,-16%,-9%,13µM*!,?,i
Cc1oc(-c2ccc(C(=O)NCCC(C)C)cc2)nc1CS(=O)(=O)c1ccccc1,35µM*,-10%,-3%,.,-6%[46.1 µM],-9%
Nc1nc(SCC(=O)N2N=C3/C(=C/c4ccco4)CCCC3C2c2ccco2)n[nH]1 (stereo not drawn),?,-29%,0%,-14%,-20%,.
COc1ccc(N2C(=O)CC(N3CCN(c4ccc(S(C)(=O)=O)cc4)CC3)C2=O)cc1 (stereo not drawn),18µM*,-5%,-3%,-5%,-22%[14.3 µM],i
SMILES,Sm TGR block,VACV Venus inh,FMDV antiviral,MARV entry inh,Lassa entry inh,Vaccinia mCherry
CCCCN(CCC#N)c1ccc(/C=C/c2ccnc3ccccc23)cc1,.,-7%,.,.,.,?
CCN(CC)C(=O)Cc1c(OC)ccc2cc(Br)ccc12,4%,.,-16%,.,.,.
CCCCNC(=O)c1sc2ncnc(NCC3CCCO3)c2c1C (stereo not drawn),.,3%,1%,.,.,-7%
CC(C)(C)NC(=O)NC(=O)COc1ccc(Br)cc1Br,-16%,-25%,?,?,5.8µM*,-21%
COc1ccc(C)cc1NC(=O)CSc1nc(=O)n(Cc2ccco2)c2c1CCC2,35µM*,-24%,?,.,7%[46.1 µM],-11%
CCOP(=O)(OCC)C(NS(=O)(=O)c1ccccc1)C(Cl)(Cl)Cl (stereo not drawn),14µM*,-3%,4%,0%[46.1 µM],-14%[46.1 µM],-5%
OC(CC#CCN1CCCCCC1)(c1ccccc1)C1CCCC1 (stereo not drawn),?,.,-22%,.,.,.
COc1ccc(C)cc1NC(=O)CSc1nc(=O)n(Cc2ccncc2)c2c1CCC2,-3%,-25%,0%,.,5%[46.1 µM],-14%
COc1ccc2cc(CN(C(=O)Nc3ccccc3OC)C3CCCC3)c(=O)[nH]c2c1,0%,-13%,-20%,8.9µM*,?,-27%
CC(C)CN1C(=O)N(C)C(=O)C2N=CN=C21 (stereo not drawn),.,.,.,23%,.,.
CC1(C)CN(c2ccccc2)C(=O)[C@@H]1CC(=O)Nc1ccccc1,.,.,.,.,7%[46.1 µM],.
Cn1c(/N=C/c2c(O)ccc3ccccc23)nc2ccccc21,10µM*,.,1%,7%,-5%,.
CCOC(=O)c1c(C)c(-c2ccccc2)n(CC(=O)NC2CCCCCC2)c1C,?,-5%,-15%,?,.,-4%
COCCn1c(SCC(=O)N2CCCc3ccccc32)nnc1-c1ccoc1C,40µM*,3%,-9%,6%,7%,-7%
C=CCn1c(SCc2nc3scc(-c4ccccc4)c3c(=O)[nH]2)nnc1-c1ccccc1F,4%,-11%,28µM*,?,-9%,-18%
Cc1cccc(CNC(=O)c2cnn(-c3ncc(C)c(-c4cccs4)n3)c2C2CC2)n1,.,5%,0%,.,.,-14%
OC(C#CCCN1CCCCC1)(c1ccccc1)C1CCCCC1 (stereo not drawn),9%,-11%,?,-13%,?,-14%
COC(=O)C(O)(c1ccc(NC(=S)NC(=O)c2ccc(Cl)cc2Cl)c(C)c1)C(F)(F)F (stereo not drawn),-3%,?,?,?,5.8µM*,?
C=CCOc1ccc2c(c1)CCC1C2CCC2(C)C(O)C(O)CC12 (stereo not drawn),.,-28%,49%,16%,15%,?
Cc1csc(NC(=O)C2CCN(S(=O)(=O)c3cccs3)CC2)n1,-4%,-1%,?,?,-15%[46.1 µM],-4%
